The results in this text go back to PubChem BioAssay (NCATS).

This assay in a line: qHTS profiling of the MIPE4 collection as inhibitors of Plasmodium falciparum (HB3) proliferation (AID 743347). The settings on record: P. falciparum HB3 in erythrocytes, SYBR Green DNA, 72 h; at 28.5 µM (top of the series) unless noted. From the text: Plasmodium falciparum is a virulent malarial parasite that kills 1-2 million people worldwide each year. Transmitted by mosquitoes, the sporozoite form of the parasite enters the blood stream to infect hepatocytes, where they become merozoites that infect red blood cells (erythrocytes). Within erythrocytes, merozoites begin a […] cycle of growth and division, after which the parasite is released to infect new red blood cells. Gametocytes, which form within erythrocytes as well, circulate in the bloodstream and are ingested by the mosquito, thereby completing the life cycle. To profile malarial isolates for differential chemical responses and to identify inhibitors of malarial growth, an assay that measures P. falciparum growth and replication within erythrocytes was employed. This assay uses a DNA binding fluorescent dye (SYBR Green) to detect parasite DNA following cell lysis. Because mature erythrocytes lack DNA, only Plasmodium-derived DNA is detected.
The SYBR Green viability assay was adapted from a method described previously (Plouffe et al., 2008). For screening 3 ul culture medium was dispensed into 1536 well black clear bottom plates (Aurora Biotechnologies) using a Multidrop Combi (Thermo Fisher Scientific Inc.), 23 nL compounds in DMSO were added by a pin tool (Kalypsys), and 5 ul of erythrocytes infected with P. falciparum (0.3% parasitemia, 2.5% hematocrit final concentration) were added. The plates were incubated at 37 C in a humidified incubator in 5% CO2 for 72 h, and 2 ul lysis buffer (20 mM Tris HCl, 10 mM EDTA, 0.16% saponin, 1.6% triton X, 10X SYBR Green I supplied as 10,000X […] by Invitrogen) was added to each well. The plates were mixed for 25 sec with gentle shaking and incubated overnight at room temperature in the dark. The following morning, fluorescence intensity at 485(14) nm excitation and 535(25) nm emission wavelengths was measured on an EnVision (Perkin Elmer) plate reader. Plate reads were normalized relative to the control inhibitor (0.29 uM artemisinin) and vehicle (DMSO) wells present on each plate and then corrected by an algorithm using vehicle-only control plates at the beginning and end of the compound plate stack.
A general note: In qHTS, concentration-response curves come from the screen itself.
`CC(C)(C)c1nc2c3cc[nH]c(=O)c3c3cc(F)ccc3c2[nH]1` yielded a growth, % of control of 58.6%. With `CCc1cnn2c(NCc3ccc[n+]([O-])c3)cc(N3CCCC[C@@H]3CCO)nc12`, the growth, % of control is 8.08%. In the case of `CCCNS(=O)(=O)Nc1ncnc(OCCOc2ncc(Br)cn2)c1-c1ccc(Br)cc1`, the growth, % of control is 88.3%. For `OCc1ccccc1O[C@@H]1O[C@H](CO)[C@H](O)[C@H](O)[C@H]1O` the value was 92.1%; for `CCC[C@H]1C[C@H](C(=O)N[C@@H]([C@@H]2O[C@@H](SC)[C@@H](O)[C@@H](O)[C@@H]2O)[C@H](C)Cl)N(C)C1`, 25.3%; for `COc1ccc2cc([S+]([O-])Cc3ncc(C)c(OC)c3C)nc2c1`, 41.2%.

`COc1cc(N2CCC(C(N)=O)CC2)ccc1Nc1nc(N)c(Cl)c(Nc2ccccc2S(=O)(=O)C(C)C)n1` yielded a growth, % of control of 53.9%. As to `CC(C=CC1=C(C)CCCC1(C)C)=CC=CC(C)=CC(=O)Nc1ccc(O)cc1`, the growth, % of control was 7.5% [at 57.5 µM]. As to `C#C[C@]1(O)CC[C@@H]2[C@@H]3CCC4=CC(=O)CC[C@@H]4[C@H]3CC[C@@]21CC`, the growth, % of control is 61.1%.

The compound `N#Cc1cc(NC(=O)Nc2nnc(-c3ccncc3)s2)ccc1-c1cn[nH]c1` showed a growth, % of control of 41.3%. In the case of `CN1[C@H]2CC(OC(=O)[C@@H](CO)c3ccccc3)C[C@H]1[C@H]1O[C@H]12` (stereo not given in full), the growth, % of control is 107%. Take `CCc1ccc(C(=O)Nc2cc(CN3CCN(C)CC3)cc(C(F)(F)F)c2)cc1C#Cc1cnc2ccnn2c1`: the growth, % of control was 3.13%.

Turning to `C[C@](Cc1c[nH]c2ccccc12)(NC(=O)OC1C2CC3CC(C2)CC1C3)C(=O)NC[C@H](NC(=O)CCC(=O)O)c1ccccc1` (stereo not given in full), the growth, % of control came out at 10.5%.

Regarding `CC(=O)OCC(=O)[C@@]12N=C(C)O[C@H]1C[C@H]1[C@@H]3CCC4=CC(=O)C=C[C@]4(C)[C@@H]3[C@@H](O)C[C@@]12C`, the growth, % of control is 84%. For `CC(C)(O)Cn1c(NC(=O)c2ccc(-c3cn[nH]c3)s2)nc2cc(CN3CCOCC3)ccc21`, the growth, % of control was found to be 6.36%. For `CC(C)(O)CC[C@@H](O)[C@](C)(O)[C@H]1CC[C@@]2(O)C3=CC(=O)[C@@H]4C[C@@H](O)[C@@H](O)C[C@]4(C)[C@@H]3CC[C@]12C` the value was 674%. Turning to `CCS(=O)(=O)Nc1ccc2[nH]c(O)c(C(=Nc3ccc(CN4CCCCC4)cc3)c3ccccc3)c2c1`, the growth, % of control turned out to be 4.28%. Consider `Cc1cc(O)c2c(c1)C(=O)c1cccc(O)c1C2=O`, for which the growth, % of control was 110%. For `CC(=O)O[C@H]1C[C@@H]2CC[C@H]3[C@H]4C[C@H]([N+]5(C)CCCCC5)[C@@H](OC(C)=O)[C@@]4(C)CC[C@@H]3[C@@]2(C)C[C@H]1N1CCCCC1` the value was 71.6%; for `CN(C)CC[C@H](c1ccc(Cl)cc1)c1ccccn1`, 95.2%; for `O=C(C=CC#Cc1cccc(NS(=O)(=O)c2ccccc2)c1)NO`, 4.3%.

`O=C(Nc1cc2cc[nH]c2cn1)c1ccccc1` had a growth, % of control of 75.4%. `CC1(C)O[C@@H]2C[C@H]3[C@@H]4CCC5=CC(=O)C=C[C@]5(C)[C@@H]4[C@@H](O)C[C@]3(C)[C@]2(C(=O)CO)O1` gave a growth, % of control of 5.96%. Take `CCc1cc(C(C)=NOCc2ccc(C3CCCCC3)c(C(F)(F)F)c2)ccc1CN1CC(C(=O)O)C1`: the growth, % of control is 11.3%.

Compound `CC(C)n1cnc2c(NCCc3ccc(O)cc3)nc(-c3csc4ccccc34)nc21` had a growth, % of control of 8.98%. `CN(C)c1ccc(C(=O)NCCCCCCC(=O)NO)cc1` came in with a growth, % of control of 2.69%. As for `COc1ccc(CCC(=O)c2c(O)cc(O[C@@H]3O[C@H](CO)[C@@H](O)[C@H](O)[C@@H]3O[C@@H]3O[C@@H](C)[C@H](O)[C@@H](O)[C@@H]3O)cc2O)cc1O`, the growth, % of control turned out to be 6.55%. On to `CS(=O)(=O)N1CCc2c(-c3cnc(N)nc3)nc(N3CCOCC3)nc21`, for which the growth, % of control was found to be 2.07%. For `O=C1CSC(=O)N1C(CCc1ccncc1)COc1ccc(-c2cccc([N+](=O)[O-])c2)cc1` (stereo not given) the value was 4.69%; for `CCCCOc1ccc(C(=O)Nc2ccc(F)cc2F)cc1`, 94.1%. As for `CC(C)(C)[C@H](NC(=O)c1ccc(N)c(Cl)c1)C(=O)N1CCC[C@@H]1C(=O)N[C@H](C#N)CC(=O)O`, the figure is 588% [at 3.19 µM]; as for `CC(=O)SCC(Cc1ccccc1)C(=O)NCC(=O)OCc1ccccc1` (stereo not given), 65.1%; as for `COc1ccc(C=Cc2cc(OC)c(OC)c(OC)c2)cc1NC(=O)[C@H](N)CO`, 85.5%. In turn, `CN[C@H]1[C@@H](O)[C@@H]2O[C@@H]3O[C@H](C)CC(=O)[C@]3(O)O[C@@H]2[C@@H](NC)[C@H]1O` came in with a growth, % of control of 6.56%. As to `C[C@@]12C(=O)OC(=O)[C@@]1(C)C1CCC2O1`, the growth, % of control came out at 7.05%.

`CCCCC(=O)O[C@]1(C(=O)CO)[C@@H](C)C[C@H]2[C@@H]3CCC4=CC(=O)C=C[C@]4(C)[C@@]3(F)[C@@H](O)C[C@@]21C` returned a growth, % of control of 22.8%. For `NC(=O)N1CCC(CC(=O)N2CCC([C@H]3c4ncc(Br)cc4CCc4cc(Cl)cc(Br)c43)CC2)CC1` the value was 9.54%. As for `C[C@H](NC(=O)C(C#N)=Cc1cccc(Br)n1)c1ccccc1`, the figure is 22%; as for `C=CC[C@@H]1C=C(C)C[C@H](C)C[C@H](OC)[C@H]2O[C@@](O)(C(=O)C(=O)N3CCCC[C@H]3C(=O)O[C@H](C(C)=C[C@@H]3CC[C@H](O)[C@H](OC)C3)[C@@H](C)[C@@H](O)CC1=O)[C@@H](C)C[C@@H]2OC`, 44.7%; as for `N#CC(=C(N)Sc1ccc(N)cc1)c1ccccc1C(F)(F)F`, 7.78%.
